# Screens as filed in PubChem BioAssay.
# Only some compounds are listed: those with a hit (about 8.9% of all), similar ones and a draw of the others.
# MCF10A rerep: induces DNA re-replication in MCF 10a normal breast cells. MCF 10A DNA re-replication, Hoechst nuclear intensity, 48 h. Potency, µM (titrated, usually from 46.1 µM), inactives show top-dose activity, positive = re-replication, most hits filed as activators. hit rate 2.9% among 350,000. AID 624296; note: potency is the fitted concentration of half-maximal effect; % of control where 0% means no effect; nearly all actives have a fitted effect of over 50% in size
# DRD3 antagonist: D3 dopamine receptor (human) antagonism; D3R cells, DiscoveRx beta-arrestin luminescence, antagonist mode; stronger effect = lower value; max response, negative = inhibition, %; hit rate 2.5% among 360,000; AID 652054; in the data active = max response below about -50%; inconclusive = no clear call, values can overlap the other calls; note: % is set by controls: 0 for no effect and ±100 for the full control effect
# Target sequence (P35462 whole entry, looked up): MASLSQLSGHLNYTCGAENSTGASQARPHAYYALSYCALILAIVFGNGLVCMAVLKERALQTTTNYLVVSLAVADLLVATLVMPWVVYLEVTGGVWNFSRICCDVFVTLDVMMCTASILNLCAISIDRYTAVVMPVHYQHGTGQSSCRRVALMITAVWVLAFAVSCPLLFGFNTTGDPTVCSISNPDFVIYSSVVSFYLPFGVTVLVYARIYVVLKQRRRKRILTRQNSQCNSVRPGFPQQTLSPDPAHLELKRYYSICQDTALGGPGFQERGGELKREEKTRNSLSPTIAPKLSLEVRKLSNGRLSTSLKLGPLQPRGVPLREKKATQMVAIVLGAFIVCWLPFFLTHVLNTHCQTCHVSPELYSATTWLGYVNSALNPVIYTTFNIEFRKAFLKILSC
#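 Cells plated overnight at 1500 cells/well, then exposed to library compounds with dopamine controls for 90 minutes at 37 degrees C. DiscoveRx reagent added for 30–60 minutes at room temperature; luminescence read, quantitative HTS format.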
# KB-3-1 tox: kills parental KB-3-1 adenocarcinoma cells; KB-3-1 viability, CellTiter-Glo ATP luminescence, 72 h; Potency, µM (titrated, usually from 46.1 µM), hits mostly cytotoxic; hit rate 1.4% among 400,000; AID 1347075; note: potency is the fitted concentration of half-maximal effect; % is set by controls: 0 for no effect and ±100 for the full control effect; nearly all actives have a fitted effect of over 60% in size
#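 Using CellTiter-Glo luminescence, growth of non-resistant KB-3-1 adenocarcinoma cells is assessed 72 h after pin-tool compound addition at 37 °C. Normalized responses across the concentration series yield fitted curves.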
# KB-V1 cytotox: kills drug-selected multidrug resistant KB-V1 cells; KB-V1 MDR cells viability, CellTiter-Glo, 72 h; Potency, µM (series often up to 46.1 µM), most hits filed as cytotoxic; hit rate 3.4% among 400,000; AID 1347076; note: potency is the fitted concentration of half-maximal effect; % is set by controls: 0 for no effect and ±100 for the full control effect; nearly all actives have a fitted effect of over 60% in size
#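 Luminescent ATP read-out (CellTiter-Glo, 10 min) measures survival of drug-selected KB-V1 MDR cells after 72 h, 37 degrees C compound exposure. Medium: phenol-red-free DMEM, 10% FBS. Values from fitted concentration-response curves.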
# D3 ag: agonists of human D3 dopamine receptor. P35462. D3R DiscoveRx beta-arrestin cells, luminescence, 90 min. max activation, %. hit rate 0.58% among 410,000. AID 652048; in the data active = max activation above about 30%; note: 0% is about no effect
#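 Agonist-mode cell screen: cells plated at 1500/well and incubated overnight at 37 °C, then exposed to library compounds for 90 min at 37 °C. Detection reagent was added for 30–60 min at room temperature, and luminescence was read.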
# SW480 rerep: DNA re-replication induction in SW480 cells; SW480 DNA re-replication, Hoechst DNA content imaging, 48 h; Potency, µM (highest dose often 46.1 µM), inactives show at the highest dose re-replication activation, usual class: activators; AID 624297; hit rate 1.8% among 340,000; note: potency is the fitted concentration of half-maximal effect; % of control where 0% means no effect; nearly all actives have a fitted effect of over 55% in size
#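 Per well, 250 cells were exposed to pinned compound for 48 hr. Nuclear DNA was visualised with Hoechst (40 min, 37 C) and total object intensity recorded by fluorescence scanning.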
# Starred values were filed as active, the others as inactive; i = inactive; u = inconclusive; x = no result shown; [ ] = dose if it differs, or a comment. Unless noted, calls come from the whole dose curve; as a rule, active = well fitted curve in the direction sought with a large enough effect; inconclusive = small, poorly fitted or top-dose-only effect, or another doubt; inactive = no such curve, though single readings can be large; an effect the other way counts as inactive or inconclusive.
SMILES,MCF10A rerep,DRD3 antagonist,KB-3-1 tox,KB-V1 cytotox,D3 ag,SW480 rerep
CCOc1ccc(NC(=O)COc2ccc(S(=O)(=O)NC3CCCCC3)cc2)cc1,x,x,i,u,6.2,x
Cc1ccc(S(=O)(=O)N2C3CCCCC3O[C@H]2CC(=O)c2cccc3ccccc23)cc1 (some centres undefined),x,-11.7,i,i,-2.2,x
Oc1ccccc1-c1cc(-c2ccccc2Cl)[nH]n1,u,-8.6,i,20.6µM*,-1.5,-2.5%
Cc1cc(S(=O)(=O)c2ccc(Cl)cc2)nc(S(=O)(=O)c2ccc(Cl)cc2)c1C#N,x,-76.5*,9.2µM*,u,-16.6,x
COc1ccc(NC(=O)C2CCN(S(=O)(=O)c3ccc4c(c3)CCCC(=O)N4)CC2)cc1Cl,x,x,i,i,7.1,x
Cc1ccc(/C=C2/NC(=O)N(Cc3ccccc3)C2=O)o1,24.5%,-27.7,i,i,-1.2,u
Cc1ccc(S(=O)(=O)N(CC(=O)NCc2ccncc2)Cc2ccccc2F)cc1,-1.0%,15.3,i,u,2.6,7.3%
O=C(O)CCCNS(=O)(=O)c1ccc2ccccc2c1,-2.0%,u,i,i,-1.8,-2.2%
O=C(COc1ccc(S(=O)(=O)NC2CCCCC2)cc1)N1CCN(c2cccc(Cl)c2)CC1,u,14.8,13µM*,u,3.7,28.5%
CCN(CC)CCP(=O)(c1ccccc1)c1ccccc1,9.2µM*,7.6,i,i,-8.9,u
COc1ccc(CNC(=O)CCNS(=O)(=O)c2ccc3c(c2)CCCC(=O)N3)cc1,x,x,i,i,-1.5,x
CCCN1CCc2c(sc3nc(SCC)n(-c4ccc(OC)cc4)c(=O)c23)C1,20.6µM*,-13.1,i,i,-3.2,12.4%
O=C1C2CCCCN2C(=O)N1CCN1CCN(c2ccc(F)cc2)CC1 (centres undefined),-22.7%,14.7,i,i,-13.6,-25.0%[1.84 µM]
CCCCn1c(CNC(=O)C23CC4CC(CC(C4)C2)C3)nnc1SCC(=O)Nc1ccccc1,x,x,i,i,2.7,x
COc1ccc(C(=O)CSc2nc(=O)n(Cc3cccnc3)c3c2CCC3)cc1,4.9%,25.4,i,14.6µM*,4.2,3.9%
CCOC(=O)N1CCN(C(=O)/C(=C/c2cccc3ccccc23)NC(=O)c2ccc(OC)c(OC)c2)CC1,8.1%,12.8,i,4.61µM*,14.4,-1.6%
CN1CCN(C2=C(Cl)C(=O)N(c3ccc(Cl)cc3)C2=O)CC1,0.9%,-82.6*,i,i,4.7,-0.2%
Cc1ccc(S(=O)(=O)NCCC(=O)Nc2ccc(Cl)c(Cl)c2)cc1C,16.3%,-3.8,i,u,-0.7,-0.3%
Cc1cc(F)ccc1-c1cc(C(=O)NCc2cc(C(F)(F)F)cc(C(F)(F)F)c2)[nH]n1,x,-8.3,i,i,-0.1,x
COc1ccc(C2=NN(C(=O)/C=C/c3ccccc3)C(c3ccccc3)C2)c(OC(C)=O)c1 (centres undefined),u,u,u,2.91µM*,-12.8,3.3%
COc1ccccc1-c1cc(C(=O)NCc2ccccc2)no1,13.7%,-51.7*,i,i,-27.5,2.6%
Cc1cc(C)cc(NC(=O)CCc2nnc3n(CC(C)C)c(=O)c4ccccc4n23)c1,x,x,x,x,15.1,x
CCC(C)c1ccccc1OCCCNC1CCCC1 (centres undefined),-0.3%,-82.0*,i,u,-3.1,20.1%
O=C(O)c1ccc2c3c(ncnc13)-c1ccccc1C2=O,2.31µM*,-11.1,u,i,-5.6,u
CC(CCc1ccccc1)NC(=O)Cn1c(=O)nc(-c2ccccc2F)c2cc(Cl)ccc21 (centres undefined),x,x,x,x,-1.5,x
CC(C)(C)S(=O)(=O)N1C[C@H]2CC/C=C\C/C=C\2[C@@H]1CCO,x,11.1,i,i,3.4,x
Fc1ccc(CNc2ncnc3nc[nH]c23)cc1,x,x,u,i,x,x
O=C(Nc1nncs1)C(Sc1ccccc1)c1ccccc1 (centres undefined),-55.1%,0.5,i,20.6µM*,-1.8,-58.8%
